From PubChem BioAssay (NCI) come the findings set out here.

Structures are written as SMILES. “And” between values parts separate entries of the source, which are not always exact repeats. Equal values may be shown once. Compounds without any hit were thinned out: in the full panel of roughly 83,000, 20% have a hit.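 Method: cells in 96-well plates; compound added at one concentration; 48 h incubation; percent growth measured; values under 10 scored active.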 Unmarked numbers belong to inactive results. The source made the active and inactive calls.

The test system of this experiment is HCT-116 colon. The experiment in a line: NCI-60 one-dose screen, 48 h (100 = growth as untreated, 0 = no growth, -100 = all killed). To be noted: 10 µM unless noted.
In the case of `CCCCn1c(=O)c(C(=O)NCc2ccccc2Cl)c(O)c2ccccc21`, the growth is 21.4%. `O=C(NCCCN1CC1)Nc1cccc2ccccc12`: the growth is 98.1% and 94.2%. With `Oc1cc(N2CC2)c(O)cc1N1CC1` the figure was 6.02% (active); with `CC12CCC3C4CCC(=O)C=C4CCC3C1CC1CC(=O)OC12` (configuration not stated), 97.1%.

As to `CCOP(=O)(OCC)C(=O)N(CC)CC`, the growth was 104%.

On to `C#Cc1cccc(Nc2nc(Cl)nc3cc(NC(=O)CF)ccc23)c1`, for which the growth is 42.4%. Next, `CC[C@H](C)[C@H](NC(=O)[C@H]1CCCCN1C)C(=O)N(C)[C@H](C(=O)NC12CC(C(=O)N[C@@H](Cc3ccccc3)C[C@H](C)C(=O)OC)(C1)C2)C(C)C`: 99.5%. Regarding `CN1CCC2(CC1)C(C#N)C(=O)NC(=O)C2C#N` (configuration not stated), the growth was 93.3%.

In the case of `CC12CCC3C(CCC4CC(O)CCC43C)C1CCC2=O` (configuration not stated), the growth was 88.6%.

Regarding `C=CC[PH+](c1ccccc1)c1ccccc1.C=CC[PH+](c1ccccc1)c1ccccc1.[Pt+2].[S-]c1nc2ccccc2[nH]1.[S-]c1nc2ccccc2[nH]1`, the growth is -29.7% (active). Next, `Cc1cc[c-]cc1.Fc1c[c-]c(-c2ccccn2)c(F)c1.[Pt+2].c1ccc([PH+](c2ccccc2)c2ccccn2)cc1`: 35%; `C=C[Se]CC(=O)/C=C/c1ccccc1`: 56.1%; `CCCCCCCCCCCCCCCCCC1OCC(COC(=O)O[C@@H](C(=O)O[C@H]2C[C@@]3(O)[C@@H](OC(=O)c4ccccc4)[C@@H]4[C@]5(OC(C)=O)CO[C@@H]5C[C@H](O)[C@@]4(C)C(=O)[C@H](OC(C)=O)C(=C2C)C3(C)C)[C@@H](NC(=O)c2ccccc2)c2ccccc2)O1` (some centres not stated): 18.2%. Turning to `CC1(C)C=Cc2c(ccc3c2[N+]([O-])=C2C3=C[C@@]34NC(=O)[C@]5(CCCN5C3=O)C[C@@H]4C2(C)C)O1`, the growth is 17.4%. Next, `O=C(O)C1C(C(=O)O)C2(Cl)C(Cl)=C(Cl)C1(Cl)C2(Cl)Cl` (configuration not stated): 101% and 107%; `CNC(=O)O/N=C(\SC)C(=O)N(C)C`: 105%; `C[C@]12CCc3sc(Nc4ccc(F)cc4F)nc3C1=CC[C@@H]1[C@@H]2CC[C@]2(C)C(=O)CC[C@@H]12`: -23.3% (active).

As for `N#CC(C#N)=C(C#N)C#N`, the growth was 102%. For `N#CCC(=O)c1ccccc1`, the growth is 107%. With `O=C(O)c1ccc(=O)[nH]c1` the figure was 103% and 93.7%. With `CC[C@H](C)[C@H](NC(=O)CN(C)C)C(=O)N(C)[C@H](C[C@@H](OC(C)=O)c1nc(C(=O)NC23C4C5C2C2C3C4C52C(=O)OC)cs1)C(C)C` (some centres not stated) the figure was -2.36% (active). With `CNC(=O)Oc1ccc(Cl)cc1SSc1cc(Cl)ccc1OC(=O)NC` the figure was 91.2%.

Take `CC(=O)OC1CC2(O)C(CCC3(C)C(c4ccc(=O)oc4)CCC32O)C2(C)CCC(OC3OC(CO)C(O)C(O)C3O)C=C12` (configuration not stated): the growth is -94.3% (active).

As to `Oc1ccc(O)c(Cl)c1`, the growth is 102% and 109%. On to `CC(=O)Nc1nc2c(s1)C1=CC[C@H]3[C@@H]4CC[C@H](OC(C)=O)[C@@]4(C)CC[C@@H]3[C@@]1(C)CC2`, for which the growth was 39.8%. With `O=C(O)C(F)F` the figure was 107%; with `CC[C@H](C)[C@H](NC(=O)C12CC(NC)(C1)C2)C(=O)N(C)[C@H](C[C@@H](OC(C)=O)c1nc(C(=O)N[C@@H](Cc2ccccc2)C[C@H](C)C(=O)OC)cs1)C(C)C`, 1.15% (active); with `NC(=O)Oc1cc(OC(N)=O)cc(N(CCCl)CCCl)c1`, 61.9%. With `CC[PH+](CC)CC.O=COC1OC([S-])C(OC=O)C(OC=O)C1OC=O.[Au+]` (configuration not stated) the figure was -50.3% (active); with `CCOC(=O)c1ccccc1C(=O)OCC`, 100%. With `C[C@@H]1C/C=C\C(=O)O[C@H](/C=C/C#C/C=C/C(C)(C)[C@@H](O)c2cccc(O)c2Br)[C@@H](C)/C=C/[C@H](C)C[C@H](OC(N)=O)C1` the figure was 14.2%; with `Cc1c(C)c(N)c(C)c(C)c1N`, 59.3%; with `Nc1ccc(P(=O)(O)O)cc1`, 112% and 103%. Consider `OCCN=Cc1c[nH]c2ccccc12`, for which the growth was 96.7%. Next, `S=P(SP(=S)(c1ccccc1)c1ccccc1)(c1ccccc1)c1ccccc1`: 109%; `CN1CCc2cc3c(cc2C1O)OCO3` (configuration not stated): 104% and 101%; `Cc1cc(NC(=O)NCCCOc2ccc(N3C(N)=NC(N)=NC3(C)C)cc2Cl)ccc1S(=O)(=O)F`: 17.8%.
